# Laboratory results: paper PMC7862700, “An all-to-all approach to the identification of sequence-specific readers for epigenetic DNA modifications on cytosine”
# Tests used:
# Assay in all cases: DAPPL (digital affinity profiling via proximity ligation, sequencing); 10 mM Tris-HCl pH 7.5, 50 mM NaCl, 1 mM DTT, 4% glycerol, room temperature, 30 min; GST-TFs on glutathione beads, 16-mer random dsDNA library, 0.1% formaldehyde crosslink after washing; high values mean tight binding
# FEV = target: T1, FEV (Homo sapiens, UniProt Q99581 1-238); settings: protein: recombinant; tags: N-terminal GST; dsDNA, one strand shown
# T1 sequence: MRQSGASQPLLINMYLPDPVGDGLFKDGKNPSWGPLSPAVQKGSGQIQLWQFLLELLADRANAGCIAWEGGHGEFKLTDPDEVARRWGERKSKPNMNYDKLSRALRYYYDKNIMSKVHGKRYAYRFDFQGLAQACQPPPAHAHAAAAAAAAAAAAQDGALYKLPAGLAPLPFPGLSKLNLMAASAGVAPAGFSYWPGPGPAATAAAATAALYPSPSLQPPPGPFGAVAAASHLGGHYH
# Outline: (§1)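 Binding signal is each hexamer's read frequency for a factor divided by its frequency in the tag-only sample. The factors were GST-fused human transcription factors from yeast, captured on glutathione beads, DNA-barcoded and pooled with that sample. Pools were incubated with 200 nmole of a random double-stranded 16-mer DNA library in Tris/NaCl/DTT/glycerol buffer at room temperature for 30 min, then washed, crosslinked with 0.1% formaldehyde, proximity-ligated with BsaI/T4 ligase (1 h, 37 °C), PCR-amplified and sequenced on an Illumina NextSeq500.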
# ETV5 = ETV5 (Homo sapiens, UniProt P41161 1-510); settings: protein: recombinant; tags: N-terminal GST; dsDNA, one strand shown
# Outline: as §1
# HSF1 = HSF1 (Homo sapiens, UniProt Q00613 1-529); settings: protein: recombinant; tags: N-terminal GST; chain copies: 3; dsDNA, one strand shown
# Outline: as §1
# SPIC = target: T2, SPIC (Homo sapiens, UniProt Q8N5J4 1-248); settings: protein: recombinant; tags: N-terminal GST; dsDNA, one strand shown
# T2 sequence: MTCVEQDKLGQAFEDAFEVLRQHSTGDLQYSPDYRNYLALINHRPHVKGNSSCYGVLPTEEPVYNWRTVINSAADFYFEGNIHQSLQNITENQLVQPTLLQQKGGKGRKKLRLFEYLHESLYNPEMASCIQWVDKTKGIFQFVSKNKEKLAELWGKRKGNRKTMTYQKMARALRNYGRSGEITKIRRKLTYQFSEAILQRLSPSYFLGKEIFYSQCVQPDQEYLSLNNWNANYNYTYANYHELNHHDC
# Outline: as §1
# ELF4 = ELF4 (Homo sapiens, UniProt Q99607 1-663); settings: protein: recombinant; tags: N-terminal GST; dsDNA, one strand shown
# Outline: as §1
# ELK4 = target: T3, ELK4 (Homo sapiens, UniProt P28324-2 1-405); settings: protein: recombinant; tags: N-terminal GST; dsDNA, one strand shown
# T3 sequence: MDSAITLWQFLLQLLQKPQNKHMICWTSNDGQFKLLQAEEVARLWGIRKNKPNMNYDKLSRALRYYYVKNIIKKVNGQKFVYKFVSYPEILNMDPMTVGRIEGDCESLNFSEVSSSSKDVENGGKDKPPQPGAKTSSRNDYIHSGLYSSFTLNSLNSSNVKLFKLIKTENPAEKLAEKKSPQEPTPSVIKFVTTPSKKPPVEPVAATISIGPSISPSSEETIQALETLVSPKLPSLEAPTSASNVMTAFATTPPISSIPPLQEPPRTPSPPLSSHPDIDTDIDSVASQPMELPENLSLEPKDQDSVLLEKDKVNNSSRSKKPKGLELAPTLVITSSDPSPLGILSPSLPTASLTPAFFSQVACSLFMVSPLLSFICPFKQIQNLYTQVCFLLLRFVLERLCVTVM
# Outline: as §1
# ETV2 = target: T4, ETV2 (Homo sapiens, UniProt O00321 1-342); settings: protein: recombinant; tags: N-terminal GST; dsDNA, one strand shown
# T4 sequence: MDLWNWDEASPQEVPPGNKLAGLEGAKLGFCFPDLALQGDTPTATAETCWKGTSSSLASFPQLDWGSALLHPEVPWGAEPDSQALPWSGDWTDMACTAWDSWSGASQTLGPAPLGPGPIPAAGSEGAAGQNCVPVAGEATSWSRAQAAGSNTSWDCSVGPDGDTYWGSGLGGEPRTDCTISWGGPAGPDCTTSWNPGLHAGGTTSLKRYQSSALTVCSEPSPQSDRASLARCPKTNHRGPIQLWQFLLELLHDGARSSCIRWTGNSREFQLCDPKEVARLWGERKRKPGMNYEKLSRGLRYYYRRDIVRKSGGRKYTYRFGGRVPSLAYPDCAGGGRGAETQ
# Outline: as §1
# ELF3 = target: T5, ELF3 (Homo sapiens, UniProt P78545 1-371); settings: protein: recombinant; tags: N-terminal GST; dsDNA, one strand shown
# T5 sequence: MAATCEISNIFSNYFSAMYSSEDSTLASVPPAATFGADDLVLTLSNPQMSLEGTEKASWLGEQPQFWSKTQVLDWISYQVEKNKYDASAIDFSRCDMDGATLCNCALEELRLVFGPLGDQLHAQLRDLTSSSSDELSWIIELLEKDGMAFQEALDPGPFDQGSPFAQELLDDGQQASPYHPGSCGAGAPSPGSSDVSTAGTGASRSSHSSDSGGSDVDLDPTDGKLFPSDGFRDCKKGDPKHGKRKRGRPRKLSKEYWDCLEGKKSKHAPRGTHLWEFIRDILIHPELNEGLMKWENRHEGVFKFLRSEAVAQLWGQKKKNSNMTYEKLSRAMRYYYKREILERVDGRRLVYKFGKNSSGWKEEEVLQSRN
# Outline: as §1
# CRX = CRX (Homo sapiens, UniProt O43186 1-299); settings: protein: recombinant; tags: N-terminal GST; dsDNA, one strand shown
# Outline: as §1
# ETV1 = ETV1 (Homo sapiens, UniProt P50549 1-477); settings: protein: recombinant; tags: N-terminal GST; dsDNA, one strand shown
# Outline: as §1
# ERF = target: T6, ERF (Homo sapiens, UniProt P50548 1-548); settings: protein: recombinant; tags: N-terminal GST; dsDNA, one strand shown
# T6 sequence: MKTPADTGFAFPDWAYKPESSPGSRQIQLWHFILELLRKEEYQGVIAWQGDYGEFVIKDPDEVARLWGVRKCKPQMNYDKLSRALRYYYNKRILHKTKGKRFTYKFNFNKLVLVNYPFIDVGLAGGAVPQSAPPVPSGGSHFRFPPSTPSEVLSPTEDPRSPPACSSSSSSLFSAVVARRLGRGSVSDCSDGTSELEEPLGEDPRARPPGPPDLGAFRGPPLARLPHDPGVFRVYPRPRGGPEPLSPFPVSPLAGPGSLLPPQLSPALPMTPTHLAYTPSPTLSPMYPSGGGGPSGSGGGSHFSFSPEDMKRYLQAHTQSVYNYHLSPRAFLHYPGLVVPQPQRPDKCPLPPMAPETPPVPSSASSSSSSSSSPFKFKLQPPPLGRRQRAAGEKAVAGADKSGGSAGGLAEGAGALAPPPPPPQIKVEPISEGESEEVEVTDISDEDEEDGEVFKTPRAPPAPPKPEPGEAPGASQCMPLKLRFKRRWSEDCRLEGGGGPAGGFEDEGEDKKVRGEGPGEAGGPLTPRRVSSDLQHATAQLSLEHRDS
# Outline: as §1
# ETV3L = target: T7, ETV3L (Homo sapiens, UniProt Q6ZN32 1-361); settings: protein: recombinant; tags: N-terminal GST; dsDNA, one strand shown
# T7 sequence: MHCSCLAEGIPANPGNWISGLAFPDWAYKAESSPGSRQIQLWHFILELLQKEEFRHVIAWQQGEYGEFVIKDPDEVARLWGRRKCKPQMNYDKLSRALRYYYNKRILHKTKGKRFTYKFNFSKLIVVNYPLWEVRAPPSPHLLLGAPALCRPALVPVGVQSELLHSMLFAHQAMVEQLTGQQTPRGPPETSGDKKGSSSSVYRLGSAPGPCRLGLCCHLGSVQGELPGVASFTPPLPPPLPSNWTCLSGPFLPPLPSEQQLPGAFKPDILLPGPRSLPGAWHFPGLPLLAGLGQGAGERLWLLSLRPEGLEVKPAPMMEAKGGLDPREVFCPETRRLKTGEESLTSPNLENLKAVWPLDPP
# Outline: as §1
# ETS2 = target: T8, ETS2 (Homo sapiens, UniProt P15036 1-469); settings: protein: recombinant; tags: N-terminal GST; dsDNA, one strand shown
# T8 sequence: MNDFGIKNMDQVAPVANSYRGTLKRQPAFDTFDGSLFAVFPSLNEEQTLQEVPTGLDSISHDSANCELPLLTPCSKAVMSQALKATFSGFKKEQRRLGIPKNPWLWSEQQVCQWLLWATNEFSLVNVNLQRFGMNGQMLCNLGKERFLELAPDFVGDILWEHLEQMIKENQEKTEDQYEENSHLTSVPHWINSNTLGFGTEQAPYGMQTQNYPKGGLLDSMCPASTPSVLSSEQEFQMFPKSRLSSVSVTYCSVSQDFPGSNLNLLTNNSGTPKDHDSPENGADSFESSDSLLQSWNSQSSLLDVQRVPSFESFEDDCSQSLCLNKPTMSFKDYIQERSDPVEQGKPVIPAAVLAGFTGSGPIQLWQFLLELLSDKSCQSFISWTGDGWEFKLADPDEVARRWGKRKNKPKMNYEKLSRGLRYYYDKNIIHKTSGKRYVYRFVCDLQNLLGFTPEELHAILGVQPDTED
# Outline: as §1
# SPDEF = target: T9, SPDEF (Homo sapiens, UniProt O95238 1-335); settings: protein: recombinant; tags: N-terminal GST; dsDNA, one strand shown
# T9 sequence: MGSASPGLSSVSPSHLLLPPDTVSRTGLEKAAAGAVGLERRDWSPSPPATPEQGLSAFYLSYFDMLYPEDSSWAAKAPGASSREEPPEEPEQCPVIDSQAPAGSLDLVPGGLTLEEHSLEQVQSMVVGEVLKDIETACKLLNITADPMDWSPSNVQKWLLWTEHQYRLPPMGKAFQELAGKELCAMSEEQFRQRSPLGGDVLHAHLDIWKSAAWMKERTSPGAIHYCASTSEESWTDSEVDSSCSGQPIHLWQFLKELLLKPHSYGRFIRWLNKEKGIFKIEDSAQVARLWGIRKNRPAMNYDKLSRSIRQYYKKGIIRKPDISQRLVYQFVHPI
# Outline: as §1
# ETV7 = target: T10, ETV7 (Homo sapiens, UniProt Q9Y603 1-341); settings: protein: recombinant; tags: N-terminal GST; dsDNA, one strand shown
# T10 sequence: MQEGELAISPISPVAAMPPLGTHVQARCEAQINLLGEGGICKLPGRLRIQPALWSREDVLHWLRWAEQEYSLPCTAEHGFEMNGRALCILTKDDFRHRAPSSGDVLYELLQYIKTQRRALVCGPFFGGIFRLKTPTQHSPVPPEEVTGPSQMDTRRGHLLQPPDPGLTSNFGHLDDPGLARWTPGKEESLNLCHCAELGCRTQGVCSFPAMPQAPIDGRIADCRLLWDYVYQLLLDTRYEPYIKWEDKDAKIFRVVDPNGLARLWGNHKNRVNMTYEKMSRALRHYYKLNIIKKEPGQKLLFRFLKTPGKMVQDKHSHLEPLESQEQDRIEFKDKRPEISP
# Outline: as §1
# ELF5 = target: T11, ELF5 (Homo sapiens, UniProt Q9UKW6-2 1-255); settings: protein: recombinant; tags: N-terminal GST; dsDNA, one strand shown
# T11 sequence: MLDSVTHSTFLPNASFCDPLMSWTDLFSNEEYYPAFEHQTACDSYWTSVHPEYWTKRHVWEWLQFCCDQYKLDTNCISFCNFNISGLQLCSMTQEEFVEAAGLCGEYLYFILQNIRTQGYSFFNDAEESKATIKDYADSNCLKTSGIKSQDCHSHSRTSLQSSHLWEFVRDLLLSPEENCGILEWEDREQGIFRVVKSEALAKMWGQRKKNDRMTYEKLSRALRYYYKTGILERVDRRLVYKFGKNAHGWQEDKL
# Outline: as §1
# ETV3 = target: T12, ETV3 (Homo sapiens, UniProt P41162-2 1-143); settings: protein: recombinant; tags: N-terminal GST; dsDNA, one strand shown
# T12 sequence: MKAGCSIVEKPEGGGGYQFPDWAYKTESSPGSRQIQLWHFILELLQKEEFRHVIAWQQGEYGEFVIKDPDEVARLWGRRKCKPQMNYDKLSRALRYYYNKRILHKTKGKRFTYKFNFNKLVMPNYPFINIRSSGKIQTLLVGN
# Outline: as §1
# ETV6 = ETV6 (Homo sapiens, UniProt P41212 1-452); settings: protein: recombinant; tags: N-terminal GST; dsDNA, one strand shown
# Outline: as §1
# Chain of ETV5 (P41161 whole entry): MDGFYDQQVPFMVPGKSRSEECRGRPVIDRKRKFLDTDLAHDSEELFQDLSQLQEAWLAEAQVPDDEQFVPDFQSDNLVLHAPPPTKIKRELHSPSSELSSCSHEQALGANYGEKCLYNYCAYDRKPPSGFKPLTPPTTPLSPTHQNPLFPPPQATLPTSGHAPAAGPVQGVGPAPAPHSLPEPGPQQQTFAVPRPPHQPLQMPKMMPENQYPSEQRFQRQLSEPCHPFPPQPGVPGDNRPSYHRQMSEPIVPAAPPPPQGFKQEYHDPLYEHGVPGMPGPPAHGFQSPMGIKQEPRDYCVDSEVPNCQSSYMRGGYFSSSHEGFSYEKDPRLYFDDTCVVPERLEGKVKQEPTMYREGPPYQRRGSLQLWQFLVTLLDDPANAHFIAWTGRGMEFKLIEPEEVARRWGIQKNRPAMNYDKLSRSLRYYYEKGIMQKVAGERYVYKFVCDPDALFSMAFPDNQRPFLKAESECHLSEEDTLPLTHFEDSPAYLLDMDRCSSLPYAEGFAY
# Chain of ETV6 (P41212 whole entry): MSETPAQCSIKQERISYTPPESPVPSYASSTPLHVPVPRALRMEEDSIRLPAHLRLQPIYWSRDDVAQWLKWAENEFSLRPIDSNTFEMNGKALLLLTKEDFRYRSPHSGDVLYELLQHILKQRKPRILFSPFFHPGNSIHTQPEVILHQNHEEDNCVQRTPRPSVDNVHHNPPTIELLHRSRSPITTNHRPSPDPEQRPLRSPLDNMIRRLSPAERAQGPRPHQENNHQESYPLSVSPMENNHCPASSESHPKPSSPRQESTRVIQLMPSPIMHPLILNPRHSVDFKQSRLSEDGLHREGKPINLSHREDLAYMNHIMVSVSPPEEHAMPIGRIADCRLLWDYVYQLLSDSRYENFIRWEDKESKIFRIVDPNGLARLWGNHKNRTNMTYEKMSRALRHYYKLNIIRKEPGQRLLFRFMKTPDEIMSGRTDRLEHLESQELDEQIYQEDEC
# Chain of ETV1 (P50549 whole entry): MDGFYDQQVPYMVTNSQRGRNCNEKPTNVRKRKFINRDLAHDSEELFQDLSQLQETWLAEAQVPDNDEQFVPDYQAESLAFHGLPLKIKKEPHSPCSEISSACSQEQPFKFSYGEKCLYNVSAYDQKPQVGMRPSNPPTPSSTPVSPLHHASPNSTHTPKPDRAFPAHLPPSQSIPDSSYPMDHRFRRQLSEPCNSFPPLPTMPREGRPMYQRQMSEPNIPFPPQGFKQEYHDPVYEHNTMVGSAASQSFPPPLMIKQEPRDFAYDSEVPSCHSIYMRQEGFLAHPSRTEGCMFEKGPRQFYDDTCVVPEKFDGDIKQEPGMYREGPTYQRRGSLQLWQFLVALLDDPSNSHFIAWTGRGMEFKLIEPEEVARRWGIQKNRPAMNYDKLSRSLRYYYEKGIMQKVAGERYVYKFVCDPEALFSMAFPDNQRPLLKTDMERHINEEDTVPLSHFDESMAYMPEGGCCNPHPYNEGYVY
# Chain of HSF1 (Q00613 whole entry): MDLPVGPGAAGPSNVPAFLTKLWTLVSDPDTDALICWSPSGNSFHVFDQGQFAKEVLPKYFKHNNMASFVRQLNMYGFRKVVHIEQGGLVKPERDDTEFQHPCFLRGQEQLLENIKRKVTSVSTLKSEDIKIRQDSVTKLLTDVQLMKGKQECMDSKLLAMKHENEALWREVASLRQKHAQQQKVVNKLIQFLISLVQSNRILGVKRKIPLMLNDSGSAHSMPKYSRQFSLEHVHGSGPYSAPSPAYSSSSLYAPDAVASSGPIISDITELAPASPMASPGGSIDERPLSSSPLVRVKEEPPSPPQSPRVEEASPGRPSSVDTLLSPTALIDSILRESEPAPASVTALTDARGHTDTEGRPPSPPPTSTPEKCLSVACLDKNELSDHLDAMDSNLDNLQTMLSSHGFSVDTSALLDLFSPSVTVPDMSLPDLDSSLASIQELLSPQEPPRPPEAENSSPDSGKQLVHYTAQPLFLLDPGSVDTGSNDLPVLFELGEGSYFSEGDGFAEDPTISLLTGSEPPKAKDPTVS
# Chain of ELF4 (Q99607 whole entry): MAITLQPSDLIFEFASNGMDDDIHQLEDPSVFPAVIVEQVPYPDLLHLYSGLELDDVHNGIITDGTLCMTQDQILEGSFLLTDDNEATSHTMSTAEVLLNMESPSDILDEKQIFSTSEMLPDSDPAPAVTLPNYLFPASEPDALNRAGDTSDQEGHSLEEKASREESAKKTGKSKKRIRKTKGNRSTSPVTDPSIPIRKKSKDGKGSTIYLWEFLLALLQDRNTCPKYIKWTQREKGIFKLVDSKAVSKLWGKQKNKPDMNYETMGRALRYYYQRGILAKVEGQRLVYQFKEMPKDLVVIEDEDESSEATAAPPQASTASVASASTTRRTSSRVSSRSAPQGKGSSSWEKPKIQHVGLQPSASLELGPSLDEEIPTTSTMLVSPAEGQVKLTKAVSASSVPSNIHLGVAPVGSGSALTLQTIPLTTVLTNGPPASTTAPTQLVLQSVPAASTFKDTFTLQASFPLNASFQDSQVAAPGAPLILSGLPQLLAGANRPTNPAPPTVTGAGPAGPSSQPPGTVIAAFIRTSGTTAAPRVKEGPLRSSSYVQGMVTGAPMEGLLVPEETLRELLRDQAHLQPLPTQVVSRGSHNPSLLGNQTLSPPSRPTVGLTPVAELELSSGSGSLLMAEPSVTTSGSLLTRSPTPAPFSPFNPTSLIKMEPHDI
# Chain of CRX (O43186 whole entry): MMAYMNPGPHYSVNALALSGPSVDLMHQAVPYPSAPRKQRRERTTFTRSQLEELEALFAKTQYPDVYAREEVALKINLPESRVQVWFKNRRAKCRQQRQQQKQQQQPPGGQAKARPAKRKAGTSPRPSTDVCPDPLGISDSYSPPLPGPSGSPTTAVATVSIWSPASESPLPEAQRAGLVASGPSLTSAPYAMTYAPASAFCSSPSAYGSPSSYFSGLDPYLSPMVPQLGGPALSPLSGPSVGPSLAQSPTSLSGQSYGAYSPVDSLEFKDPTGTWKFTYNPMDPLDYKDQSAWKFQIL
sequence,measurement,setting,value
ATACAA,binding signal,FEV,"1.09 fold enrichment (6-mer frequency, TF over GST control)"
same,binding signal,ETV5,"1.15 fold enrichment (6-mer frequency, TF over GST control)"
same,binding signal,HSF1,"1.03 fold enrichment (6-mer frequency, TF over GST control)"
same,binding signal,SPIC,"1.06 fold enrichment (6-mer frequency, TF over GST control)"
same,binding signal,ELF4,"1.17 fold enrichment (6-mer frequency, TF over GST control)"
same,binding signal,ELK4,"1.08 fold enrichment (6-mer frequency, TF over GST control)"
same,binding signal,ETV2,"1.04 fold enrichment (6-mer frequency, TF over GST control)"
same,binding signal,ELF3,"1.16 fold enrichment (6-mer frequency, TF over GST control)"
same,binding signal,CRX,"1.07 fold enrichment (6-mer frequency, TF over GST control)"
same,binding signal,ETV1,"1.13 fold enrichment (6-mer frequency, TF over GST control)"
same,binding signal,ERF,"1.15 fold enrichment (6-mer frequency, TF over GST control)"
same,binding signal,ETV3L,"1.12 fold enrichment (6-mer frequency, TF over GST control)"
same,binding signal,ETS2,"1.19 fold enrichment (6-mer frequency, TF over GST control)"
same,binding signal,SPDEF,"1.14 fold enrichment (6-mer frequency, TF over GST control)"
same,binding signal,ETV7,"1.14 fold enrichment (6-mer frequency, TF over GST control)"
same,binding signal,ELF5,"1.08 fold enrichment (6-mer frequency, TF over GST control)"
same,binding signal,ETV3,"1.08 fold enrichment (6-mer frequency, TF over GST control)"
same,binding signal,ETV6,"1.12 fold enrichment (6-mer frequency, TF over GST control)"
